From PubChem BioAssay (EPA / NIEHS)
Activity calls are given as the source filed them. Rule for the calls: active = hit-call score of the fitted dose curve at least 0.9, where 1 is the maximum; inactive = score below 0.9.

Tests used:
[1] = read-out: Vascular endothelial growth factor receptor 2 (Homo sapiens) (UniProt P35968); experiment: BSK_4H_VEGFRII: BioMAP Diversity Plus: 4H Assay for Vascular endothelial growth factor receptor 2 (VEGFR2) Biomarker Activity (AID 2283031); conditions: primary human endothelial cells (HUVEC); actives raise or lower the signal
Method in brief: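 In this multiplexed HUVEC system, biomarker ELISA was performed after 24 h chemical exposure. Parallel SRB staining (TCA fixation, 560 nm) tracked cytotoxicity; DMSO served as baseline.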

[2] = read-out: Human Leukocyte Antigen - DR isotype (HLADR), HLA-DRA (gene 3122); experiment: BSK_BE3C_HLADR: BioMAP Diversity Plus: BE3C Assay for Human Leukocyte Antigen - DR isotype (HLADR) Biomarker Activity (AID 2283032); conditions: primary human bronchial epithelial cells; actives raise or lower the signal
Method in brief: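 Human primary bronchial epithelial cells in the BE3C system were exposed to chemicals for 24 h, after which HLA-DR levels were quantified by ELISA. Activity was fitted bidirectionally, gain or loss of signal, against DMSO as negative control and baseline.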

[3] = read-out: Vascular cell adhesion molecule 1 (VCAM1), VCAM1 (gene 7412); experiment: BSK_4H_VCAM1: BioMAP Diversity Plus: 4H Assay for Vascular cell adhesion molecule 1 (VCAM1) Biomarker Activity (AID 2283033); conditions: primary human endothelial cells (HUVEC); actives raise or lower the signal
Method in brief: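 Primary human umbilical vein endothelial cells were exposed to chemicals for 24 h, after which VCAM-1 was quantified by ELISA. Responses were fitted bidirectionally against DMSO as negative control and activity baseline.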

[4] = read-out: Interferon-gamma inducible Protein 10 (IP10), CXCL10 (gene 3627); experiment: BSK_BE3C_IP10: BioMAP Diversity Plus: BE3C Assay for Interferon-gamma inducible Protein 10 (IP10) Biomarker Activity (AID 2283034); conditions: primary human bronchial epithelial cells; actives raise or lower the signal
Method in brief: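 Human primary bronchial epithelial cells were exposed to chemicals for 24 hours, after which IP-10 levels were measured by ELISA. Data were fitted bidirectionally against DMSO, which served as the negative control and activity baseline.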

[5] = read-out: Monokine induced gamma interferon (MIG), CXCL9 (gene 4283); experiment: BSK_BE3C_MIG: BioMAP Diversity Plus: BE3C Assay for Monokine induced gamma interferon (MIG) Biomarker Activity (AID 2283035); conditions: primary human bronchial epithelial cells; actives raise or lower the signal;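 note: MIG protein measured by ELISA in BE3C cultures after 24 h of dosing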
Method in brief: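 MIG level was determined by ELISA after 24 h chemical treatment of primary human bronchial epithelial cells. Values were fitted bidirectionally with DMSO as the negative control and activity baseline.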

[6] = read-out: Transforming growth factor beta 1 (TGFb1), TGFB1 (gene 7040); experiment: BSK_BE3C_TGFb1: BioMAP Diversity Plus: BE3C Assay for Transforming growth factor beta 1 (TGFb1) Biomarker Activity (AID 2283036); conditions: primary human bronchial epithelial cells; actives raise or lower the signal
Method in brief: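 Human primary bronchial epithelial cells (BE3C system) were dosed with chemical and TGF-b1 levels measured by ELISA at 24 h. Activity was fitted bidirectionally relative to DMSO negative control as baseline.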

[7] = read-out: Plasminogen activator inhibitor-1 (PAI1), SERPINE1 (gene 5054); experiment: BSK_BE3C_PAI1: BioMAP Diversity Plus: BE3C Assay for Plasminogen activator inhibitor-1 (PAI1) Biomarker Activity (AID 2283037); conditions: primary human bronchial epithelial cells; actives raise or lower the signal
Method in brief: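 Human primary bronchial epithelial cells were exposed to chemical for 24 h, then PAI-1 was quantified by ELISA. Activity was fitted bidirectionally relative to the DMSO negative control baseline.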

[8] = read-out: urokinase plasminogen activator (uPA), PLAU (gene 5328); experiment: BSK_BE3C_uPA: BioMAP Diversity Plus: BE3C Assay for urokinase plasminogen activator (uPA) Biomarker Activity (AID 2283038); conditions: primary human bronchial epithelial cells; actives raise or lower the signal
Method in brief: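 Using confluent primary human lung bronchial epithelial cultures, we dosed chemicals, waited 24 h, then ran a uPA ELISA, fitting bidirectionally against DMSO.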

[9] = read-out: Urokinase-type plasminogen activator receptor (uPAR), PLAUR (gene 5329); experiment: BSK_BE3C_uPAR: BioMAP Diversity Plus: BE3C Assay for Urokinase-type plasminogen activator receptor (uPAR) Biomarker Activity (AID 2283039); conditions: primary human bronchial epithelial cells; actives raise or lower the signal;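 note: uPAR protein level measured by ELISA on the cells; cells exposed to compound for one day before measurement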
Method in brief: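 Primary human bronchial epithelial cells were dosed with chemical and harvested 24 h later; uPAR was quantified by ELISA. Activity was fitted bidirectionally against DMSO as negative control and baseline.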

[10] = read-out: Interleukin-6 (IL6), IL6 (gene 3569); experiment: BSK_CASM3C_IL6: BioMAP Diversity Plus: CASM3C Assay for Interleukin-6 (IL6) Biomarker Activity for (AID 2283040); conditions: primary human coronary artery smooth muscle cells; actives raise or lower the signal

Measured: AC50

OC[C@H]1O[C@@H]2O[C@H]3[C@H](O)[C@@H](O)[C@@H](O[C@H]4[C@H](O)[C@@H](O)[C@@H](O[C@H]5[C@H](O)[C@@H](O)[C@@H](O[C@H]6[C@H](O)[C@@H](O)[C@@H](O[C@H]7[C@H](O)[C@@H](O)[C@@H](O[C@H]1[C@H](O)[C@H]2O)O[C@@H]7CO)O[C@@H]6CO)O[C@@H]5CO)O[C@@H]4CO)O[C@@H]3CO
inactive: [1] | [2] | [3] | [4] | [5] | [6] | [7] | [8] | [9] | [10]

CC(C)CC(C)O (stereo unspecified)
inactive: [1] | [2] | [3] | [4] | [5] | [6] | [8] | [9] | [10]

C[C@]12C=CC(=O)C=C1CC[C@H]1[C@@H]3C[C@@H](O)[C@](O)(C(=O)CO)[C@@]3(C)C[C@H](O)[C@@]12F
active: [10] 0.356 µM
inactive: [1] | [2] | [3] | [4] | [5] | [6] | [7] | [8] | [9]

COc1cc(C(C)C)c2c(c1)S(=O)(=O)N(COc1cc(=O)n3cccc(OCCN4CCCCC4)c3n1)C2=O
inactive: [1] | [5] | [6] | [9] | [10]
active: [2] 6.88 µM | [3] 5 µM | [4] 7.41 µM | [7] 8.4 µM | [8] 8.13 µM

NC(N)=O
inactive: [1] | [2] | [3] | [4] | [5] | [6] | [7] | [8] | [9] | [10]

OCc1ccccc1
inactive: [1] | [2] | [3] | [4] | [5] | [6] | [7] | [8] | [9] | [10]

CCn1nc(C)c2c1C(=O)NCC(c1ccc(O)cc1)=N2
inactive: [1] | [2] | [3] | [4] | [5] | [6] | [8] | [9] | [10]

Nc1ccn([C@@H]2O[C@H](CO)[C@@H](O)[C@@H]2O)c(=O)n1
inactive: [1] | [2] | [3] | [4] | [5] | [6] | [8] | [9] | [10]

O=c1[nH]cnc2c1ncn2[C@H]1CC[C@@H](CO)O1
inactive: [1] | [2] | [3] | [4] | [5] | [6] | [7] | [8] | [9] | [10]

CCCCCCCCN(C)C
inactive: [1] | [2] | [3] | [4] | [5] | [6] | [8] | [9] | [10]

COS(C)(=O)=O
inactive: [1] | [2] | [3] | [4] | [5] | [6] | [7] | [8] | [9] | [10]

Cn1cc[nH]c1=S
inactive: [1] | [2] | [3] | [4] | [5] | [6] | [7] | [8] | [9] | [10]

CCCCCOC(C)=O
inactive: [1] | [2] | [3] | [4] | [5] | [6] | [8] | [9] | [10]

NC(=O)N(O)[C@@H]1COc2cc(OCc3ccccc3)ccc21
inactive: [1] | [2] | [3] | [4] | [5] | [6] | [8] | [9] | [10]

CCCCCCCC/C=C\CCCCCCCC(=O)OC[C@@H](O)[C@H]1OC[C@H](O)[C@H]1O
inactive: [1] | [2] | [3] | [4] | [5] | [6] | [8] | [9] | [10]

FC(F)(F)C(F)(F)C(F)(F)C(F)(F)C(F)(F)C(F)(F)I
inactive: [1] | [2] | [3] | [4] | [5] | [7] | [8] | [9] | [10]

FC(F)=C(F)C(F)(F)C(F)(F)C(F)(F)C(F)(F)C(F)(F)C(F)(F)F
inactive: [1] | [2] | [3] | [4] | [5] | [8] | [9] | [10]

NNC(=O)c1ccncc1
inactive: [1] | [2] | [3] | [4] | [5] | [6] | [8] | [9] | [10]

OC(Cn1cncn1)(Cn1cncn1)c1ccc(F)cc1F
inactive: [1] | [2] | [3] | [4] | [5] | [6] | [8] | [9] | [10]

O=C(NO)C1(NS(=O)(=O)c2ccc(Oc3ccc(F)cc3)cc2)CCOCC1
inactive: [1] | [2] | [3] | [4] | [5] | [6] | [8] | [9] | [10]

O=C(O)c1ccc2c(c1)nc(C(=O)NC1CCN(C3CC3)CC1)n2Cc1cc(-c2ccc(Cl)s2)on1
inactive: [1] | [2] | [3] | [4] | [5] | [6] | [8] | [9] | [10]
